Compound activity (PubChem BioAssay)
VP16 counter = counter-screen for ROR gamma inhibitors: Gal4-VP16 reporter; Drosophila S2 Gal4-VP16 UAS-luciferase, luminescence, 20 h; Potency, µM (doses to about 53.6 µM), usual class: inhibitors; 3.5% of 310,000 active;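 note: Gal4-VP16 expression switched on by copper sulfate through the metallothionein promoter; nearly all actives have a fitted effect of over 50% in size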
RORgamma inh = inhibitors of mouse ROR gamma transcriptional activity | Drosophila S2 Gal4-RORgamma UAS-luciferase reporter, 20 h | Potency, µM (doses to about 53.6 µM), hits mostly inhibitors | 5.4% of 310,000 active; note: nearly all actives have a fitted effect of over 60% in size
Target sequence (P51450 whole entry, looked up, the tested form may be a part): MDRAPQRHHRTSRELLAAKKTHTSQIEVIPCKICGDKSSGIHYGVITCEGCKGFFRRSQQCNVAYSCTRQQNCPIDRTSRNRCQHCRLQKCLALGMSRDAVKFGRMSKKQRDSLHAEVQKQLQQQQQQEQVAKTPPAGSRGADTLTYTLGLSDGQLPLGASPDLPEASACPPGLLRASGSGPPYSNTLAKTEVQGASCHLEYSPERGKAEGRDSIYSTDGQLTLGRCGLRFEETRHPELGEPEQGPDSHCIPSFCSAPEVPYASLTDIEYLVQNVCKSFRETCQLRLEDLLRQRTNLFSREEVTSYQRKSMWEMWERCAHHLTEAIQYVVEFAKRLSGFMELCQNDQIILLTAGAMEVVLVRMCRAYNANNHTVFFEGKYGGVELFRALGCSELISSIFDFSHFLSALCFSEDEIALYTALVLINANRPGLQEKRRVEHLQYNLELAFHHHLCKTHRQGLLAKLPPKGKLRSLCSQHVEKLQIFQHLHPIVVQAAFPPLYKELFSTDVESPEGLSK
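Schneider cells (Drosophila), stable Gal4 DBD–ROR gamma + UAS-luc; 1 hr cmpd preincubation; Cu2+ induction 700 uM final; 20 hr ambient; luminescence.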
Luc counter = Kinase-Glo luciferase inhibition (counter-screen) | Kinase-Glo luciferase, ATP luminescence, 8 min | 0.28% of 200,000 active | Potency, µM (doses to about 38.3 µM), actives largely listed as inhibitors | AID 1379 | Q27757; note: nearly all actives have a fitted effect of over 60% in size
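Compound is pinned into ATP-containing buffer (10 uM ATP, imidazole pH 7.2, 7 mM MgCl2). Kinase-Glo luciferase reagent is then added. Light output is recorded following an 8-min room-temperature incubation.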
Large screens that a line does not name were inactive. Rows were chosen to be rich in hits. Some 6.4% of all compounds tested hit in one or more screens of this group. Calls come from the whole dose curve; as a rule, active = well fitted curve in the direction sought with a large enough effect; inconclusive = small, poorly fitted or top-dose-only effect, or another doubt; inactive = no such curve, though single readings can be large; an effect the other way counts as inactive or inconclusive.

O=C(O)COc1ccccc1/C=N/NC(=O)c1cc(-c2ccc(Cl)cc2)nc2ccccc12	none (no result: Luc counter)
COC(=O)c1[nH]c2ccc(C)cc2c1NC(=O)CN1CCN(Cc2ccccc2)CC1	none
Cc1cc(C(=O)N/N=C/c2c[nH]c3ccccc23)cs1	none
CCOc1ccc(-c2nc(N)ncc2Oc2ccc(OC)cc2)c(O)c1	RORgamma inh inconclusive (no result: Luc counter)
COc1ccc(Oc2ncc3nc(-c4ccccc4)c(=O)n(Cc4cccs4)c3n2)cc1	none
COc1cccc(/C=N/Nc2nc(C)cc(=O)[nH]2)c1OC	none (no result: Luc counter)
Cc1cc(C(=O)COc2ccccc2C(N)=O)c(C)n1CC1CCCO1 (stereo not given)	VP16 counter 10µM
COc1ccc(Br)cc1/C=N/NC(=O)CNC(=O)c1cccnc1	none (no result: Luc counter)
CC(C)NS(=O)(=O)c1ccc(NC(=S)NC(=O)c2ccc(-c3ccccc3)cc2)cc1	VP16 counter inconclusive, RORgamma inh 7.1µM
Cc1c2ccccc2c(C)c2c1ccc1ccccc12	VP16 counter inconclusive (no result: Luc counter)
Cc1cccc(OCC(=O)NC(=S)Nc2ccccc2N2CCOCC2)c1C	none (no result: Luc counter)
CCCCn1c(=O)nc2n(-c3ccc(Cl)cc3)c3ccccc3cc-2c1=O	none
COC(=O)Cc1ccc(NC(=S)NNC(=O)C2CC2)cc1	none (no result: Luc counter)
CC(=O)c1c(C(C)=O)c(C)n(-c2cccc([N+](=O)[O-])c2)c1C	none
O=C(NNS(=O)(=O)c1ccc2ccccc2c1)c1cc(-c2ccccn2)nc2ccccc12	VP16 counter 7.94µM
O=Nc1c(O)n(Cc2ccccc2)c2ccccc12	none (no result: Luc counter)
COc1ccc(CCN(C)C2CCCN(C(=O)Cn3cnnn3)C2)cc1OC (stereo not given)	none (no result: Luc counter)
CCC1(c2ccccc2)NC(=S)N(c2ccc(C)cc2)N1 (stereo not given)	VP16 counter inconclusive, RORgamma inh 5µM
CC(C)NC(=O)NC(=O)COC(=O)c1ccccc1O	none
COc1ccc(/C=C2\SC(=S)N(CCCC(=O)Nc3ccc(O)cc3)C2=O)cc1	VP16 counter 1µM, RORgamma inh 1.4µM (no result: Luc counter)
O=[N+]([O-])c1cccc(/C=N/Nc2nc(N3CCOCC3)nc(N3CCOCC3)n2)c1	none
Oc1ccc(-c2[nH]ncc2-c2ccc(Cl)cc2)c(O)c1	none
COC(=O)C(C)NC(=O)CNS(=O)(=O)c1ccc(F)cc1 (stereo not given)	none
COC(=O)CNC(=O)c1cc(-c2ccncc2)nc2ccc(C)cc12	none (no result: Luc counter)
CCc1ccc(OCC(=O)NC(=S)Nc2ccc(F)cc2)c(Br)c1	none
COc1ccccc1CN1CC(C(=O)NCc2cc(F)ccc2C)CCC1=O (stereo not given)	none (no result: Luc counter)
Fc1cccc(NC(=S)N2CCc3ccccc32)c1	VP16 counter inconclusive, RORgamma inh 8.91µM (no result: Luc counter)
C/C=N/NC(=O)c1cc(Br)ccc1O	VP16 counter inconclusive, RORgamma inh 11µM
O=[N+]([O-])c1ccc(/C=N/Nc2nc(N3CCCCC3)nc(N3CCCCC3)n2)o1	none
CC(C)C(NC(=O)/C(=C/c1ccco1)NC(=O)c1ccc(Br)o1)C(=O)O (stereo not given)	none (no result: Luc counter)
COCC(=O)N1CCC[C@@]2(CCN(c3ccccn3)C2)C1	none
CCN1C(=O)C(CC(=O)Nc2ccc(F)cc2)N(CCCN2CCN(c3ccc(F)cc3)CC2)C1=S (stereo not given)	VP16 counter inconclusive
OC(COc1ccccc1)CSc1ncn[nH]1 (stereo not given)	none
CCc1ccccc1OC[C@@H](O)CN[C@H]1CCCc2ccccc21	VP16 counter 14µM, RORgamma inh 7.1µM
O=C1N/C(=N\N=C\c2cccs2)SC1Cc1ccc(Cl)cc1Cl (stereo not given)	VP16 counter 0.251µM, RORgamma inh 0.355µM
COc1cccc(Cn2c(=O)c(-c3ccc(F)cc3)nc3cnc(N4CCNCC4)nc32)c1	none (no result: Luc counter)
COC(=O)c1cc(S(=O)(=O)NCc2cccc(Br)c2)c[nH]1	none (no result: Luc counter)
Cc1ccccc1N=CC1=C(O)c2ccccc2C1=O	VP16 counter 1.3µM, RORgamma inh 0.2µM, Luc counter 13µM
O=c1c(Cc2c(F)cccc2Cl)c(O)ccn1CCCN1CCOCC1	none
CCN(c1ccccc1)S(=O)(=O)c1ccc(C(=O)Nc2nnc(C3CC3)o2)cc1	VP16 counter 0.56µM, RORgamma inh 0.25µM
COc1cc(/C=N/NC(=O)NC23CC4CC(CC(C4)C2)C3)ccc1O	none (no result: Luc counter)
NC(=O)N/N=C/c1cn(-c2ccccc2)nc1-c1ccccc1	VP16 counter inconclusive, Luc counter inconclusive
Cc1cc(C)cc(CC(Cc2nc3ccccc3[nH]2)c2nc3ccccc3[nH]2)c1 (stereo not given)	VP16 counter 11.2µM, RORgamma inh 11.2µM
CCc1nnc(NC(=O)C2Cc3ccccc3CN2S(=O)(=O)CC)s1 (stereo not given)	none
O=C(CCCCN1CCCCC1)c1ccc2c(c1)Cc1ccccc1-2	VP16 counter inconclusive, RORgamma inh 12.6µM
COc1ccc(CNC(=O)CCCC(=O)Nc2cccc(Br)c2)cc1	none (no result: Luc counter)
COc1cnc(-c2ccccn2)nc1Oc1ccccc1Cl	VP16 counter 13µM, RORgamma inh 2.2µM
c1cnc(N2CCN(c3nc4ccccc4n4cnnc34)CC2)nc1	none
Cc1[nH]n2c(=O)c3c(nc2c1-c1ccc(Cl)cc1)CCC3	VP16 counter inconclusive, RORgamma inh 2.2µM
COc1ccc(CS(=O)c2nc(C)cc(C)c2S(C)(=O)=O)cc1 (stereo not given)	none
CN1C/C(=C/c2ccncc2)C(=O)/C(=C/c2ccncc2)C1	VP16 counter 4µM, RORgamma inh 13µM (no result: Luc counter)
CNC(=O)CSCc1c(Cl)cccc1Cl	none
Cc1ccc(S(=O)(=O)N2c3ccccc3-c3c(ssc3=S)C2(C)C)cc1	VP16 counter inconclusive
CCCOc1ccc(CCCN=C(N)N)cc1Cl	none (no result: Luc counter)
C/C(=N\NC(=O)C(N)=O)c1cccc(C(F)(F)F)c1	none
Cc1ccc(-c2n[nH]c(=S)n2/N=C/c2ccncc2)cc1	VP16 counter inconclusive, RORgamma inh 11µM
CCCCn1c(NC(=O)C2CCCCC2)nc2ccccc21	VP16 counter 2.8µM, RORgamma inh 1.3µM
c1ccc(C(c2ccccc2)N2CCN(c3nc4ccccc4n4cnnc34)CC2)cc1	VP16 counter 13µM (no result: Luc counter)
C/C(=N\NC(=S)NC1CCCCC1)c1c(F)cccc1F	VP16 counter 2.82µM, RORgamma inh 0.631µM
Cc1csc(C(=O)NN)c1N(C)C	VP16 counter inconclusive, RORgamma inh 0.56µM (no result: Luc counter)
CCOC(=O)C1(CC2CCCCO2)CCN(Cc2cn[nH]c2-c2cccc(F)c2)CC1 (stereo not given)	none
COc1cnc(-c2ccccn2)[nH]c1=O	none
CSc1nc(O)c(/C=C2\C=Nc3ccccc32)[nH]1	RORgamma inh inconclusive, Luc counter 6.31µM
O=C(O)C1(c2ccccc2)CCN(S(=O)(=O)c2ccc(F)c(F)c2)CC1	none (no result: Luc counter)
O=C(NCCCn1ccnc1)c1cn(-c2ccccc2)nc1-c1ccccc1	none
COc1cccc(-c2csc(N3CCN(C(=O)NC45CC6CC(CC(C6)C4)C5)CC3)n2)c1	none
N=C(N)SCc1cn(-c2ccccc2)nc1-c1ccc(Br)cc1	VP16 counter inconclusive, RORgamma inh 11µM
COc1cc(N)c(Cl)cc1C(=O)CCC1CCN(CCNS(C)(=O)=O)CC1	none
COc1ccccc1C(C)NCC(=O)Nc1ccccc1C(F)(F)F (stereo not given)	none
